Assay outcomes deposited in PubChem by National Center for Advancing Translational Sciences (NCATS).
PI4K2A inh: inhibitors of human PI4K2A; 420,000 compounds, 0.13% hits; Q9BTU6; activity change, negative = inhibition, % at 76.9 µM; purified PI4K2A, ADP-Glo luminescence, 1 h; hits give low values; in the data active means activity change below about -50%; inconclusive means mostly about -30% to -49%
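In this quantitative HTS, ADP production by PI4K2A was quantified luminescently after 1 h at ambient temperature; 100 microM adenosine served as plate-quality control.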
PGK inhibitor: T. brucei PGK inhibition | P07378 | PGK/GAPDH coupled, Kinase-Glo luminescence, 60 min | Potency, µM (doses to about 57.5 µM), most hits filed as inhibitors | 380,000 compounds, 0.043% hits | AID 602233; further: nearly all actives have a fitted effect of over 60% in size
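Luminescent ATP detection (Kinase-Glo Plus) follows a 60-minute room-temperature incubation, with wells lacking PGK as controls. Buffer: 100 mM TEA (pH 7.6), 5 mM MgCl2, 0.01% Tween-20. Coupling enzyme GAPDH (100 nM final) supplies unstable 1,3-BPG in-well.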
Tb PFK inh: blocks T. brucei phosphofructokinase; O15648; T. brucei PFK, ADP-Glo luminescence; Potency, µM (highest dose often 57.5 µM), most hits filed as inhibitors; 330,000 compounds, 0.17% hits; AID 485367; further: nearly all actives have a fitted effect of over 60% in size
Target sequence (O15648 whole entry, looked up): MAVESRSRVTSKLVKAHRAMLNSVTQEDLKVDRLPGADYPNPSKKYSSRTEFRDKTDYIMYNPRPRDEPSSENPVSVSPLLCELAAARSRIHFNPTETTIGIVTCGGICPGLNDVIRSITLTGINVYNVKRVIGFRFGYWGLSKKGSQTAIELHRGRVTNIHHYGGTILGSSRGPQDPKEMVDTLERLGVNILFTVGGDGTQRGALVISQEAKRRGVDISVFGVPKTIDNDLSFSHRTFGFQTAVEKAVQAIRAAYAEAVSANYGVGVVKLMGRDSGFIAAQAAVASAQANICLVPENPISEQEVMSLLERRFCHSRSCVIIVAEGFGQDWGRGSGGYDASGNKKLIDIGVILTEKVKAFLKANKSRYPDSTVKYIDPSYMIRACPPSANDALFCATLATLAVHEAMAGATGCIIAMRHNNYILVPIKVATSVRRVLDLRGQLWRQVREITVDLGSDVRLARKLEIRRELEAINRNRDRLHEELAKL
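Luminescent ADP detection (ADP-Glo, two-step: ATP depletion then ADP-to-ATP conversion for luciferase) reported PFK activity after 45 min room-temperature reaction of 1.25 nM enzyme with 0.5 mM F6P and 0.1 mM ATP at pH 8.0.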
Pin1 inhibitor: human Pin1 inhibition. 390,000 compounds, 0.009% hits. Q13526. Pin1 FP peptide displacement, HiFluor488, 10 min. Potency, µM (series often up to 115 µM), most hits filed as inhibitors. AID 504891; active means well fitted inhibition curve with a large enough effect in the polarisation, with a control signal flat, not every such curve was filed as active; inconclusive means small, poorly fitted or top-dose-only effect, or effect the other way, or a change in a side signal; inactive means no such curve, though single readings can be large or run the other way; the % refers to the polarisation
Target sequence (Q13526 whole entry, looked up): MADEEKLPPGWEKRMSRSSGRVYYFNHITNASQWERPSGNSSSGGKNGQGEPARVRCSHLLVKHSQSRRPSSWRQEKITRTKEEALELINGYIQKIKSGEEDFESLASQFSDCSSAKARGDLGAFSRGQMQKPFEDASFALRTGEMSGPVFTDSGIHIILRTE
PI5P4Ka inh: PI5P4K alpha (human) kinase inhibition; 330,000 compounds, 1.2% hits; max response, %; PI5P4Kalpha enzyme, ADP-Glo luminescence, 60 min; hits give low values; P48426; active means max response of -50% or lower; inconclusive means between -30% and -50%; inactive means -30% or higher; further: value at the top dose of about 77 µM
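ADP-Glo luminescence end-point after a 60 min room-temperature kinase reaction. PI5P4Kalpha and substrate in HEPES pH 7.4 buffer with EGTA, 0.1% CHAPS and 5% DMSO; ATP at 5 microM final.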
Of the large screens only hits and unclear results are named; the others gave an inactive call; ! = a repeat was not active. The full list was thinned out, with hits kept by preference. Unless noted, the call rests on the fitted dose curve; in most records, active means well fitted curve in the direction sought with a large enough effect; inconclusive means small, poorly fitted or top-dose-only effect, or another doubt; inactive means no such curve, though single readings can be large; an effect the other way counts as inactive or inconclusive.

COc1ccc(/C=N/Nc2nncn2N)cc1Br	PI4K2A inh -54
Cc1ccc(NC(=S)N(CCN(C)C)Cc2cc3cc(C)ccc3[nH]c2=O)cc1	none
CCOC(=O)c1ccc(CC(=O)c2ccc(O)c(O)c2O)o1	PI5P4Ka inh inconclusive
COc1ccccc1C(=O)O/N=C(\N)c1ccccn1	none
CCC(CCCO)CCC[C@H](C)CCC1OCCO1 (stereo partly specified)	none
O=C(Nc1ccccc1[N+](=O)[O-])OCC=Cc1ccccc1	none (no result: Tb PFK inh, Pin1 inhibitor)
CCOc1cc(C(=O)Nc2cc(C)ccn2)cc(OCC)c1OCC	none (no result: PI5P4Ka inh)
COc1cc(/C=N/n2c(C3CCCCC3)n[nH]c2=S)cc(Br)c1O	PI5P4Ka inh -62
N#CC1=C(N)SC(N)=C(C#N)C1c1ccnc2ccccc12	Pin1 inhibitor inconclusive, PI5P4Ka inh -74
CCN1/C(=C/C=C/c2oc3ccc4ccccc4c3[n+]2CC)Oc2ccc3ccccc3c21	Pin1 inhibitor inconclusive, PI5P4Ka inh -74
N#C/C(=C/c1ccc(-c2ccc(S(N)(=O)=O)cc2)o1)C(=O)Nc1ccccc1	Pin1 inhibitor inconclusive, PI5P4Ka inh inconclusive
CCOc1cc(/C=C2/SC(=S)N(Cc3ccccc3)C2=O)ccc1O	none
Cc1cc2nc3c(=O)n(CCc4ccccc4)c(=O)[nH]c3nc2cc1N	PI5P4Ka inh -86 (no result: Pin1 inhibitor)
O=C(Nc1cnccn1)c1cccs1	none (no result: PI5P4Ka inh)
COC(=O)c1sc(-c2ccc(Cl)cc2)cc1NC(=O)CSCC(=O)O	PI5P4Ka inh -53
Clc1ccc2c(N/N=C/c3ccc(Br)cc3)ccnc2c1	PI5P4Ka inh -73
Cc1c(Cl)c([N+](=O)[O-])nn1CC(=O)NC1CCCCC1	none
CCCCCCCCCCCCCCCC[n+]1cccc(C(=O)N(CC)CC)c1	PI5P4Ka inh -73!
COc1ccc(-c2csc(NC(=S)NC(=O)c3cccs3)n2)cc1OC	PI5P4Ka inh -67
CCOC(=O)C1=C(O)/C(=C/c2ccc(-c3ccccc3C(=O)O)o2)SC1=Nc1ccc(OC)cc1	PI5P4Ka inh -55
CC1Oc2ccccc2N(CC(=O)N(Cc2ccccc2)Cc2ccccn2)C1=O (stereo unspecified)	PI4K2A inh -71 (no result: PI5P4Ka inh)
Cc1cc(C(C#N)c2ccc(Cl)cc2)c(Cl)cc1NC(=O)c1cc(I)cc(I)c1O (stereo unspecified)	PI5P4Ka inh -55 (no result: Pin1 inhibitor)
C[C@H]1CCC[C@@H](O)CC(=O)c2c(O)cc(O)cc2CC(=O)O1	none (no result: PGK inhibitor, Tb PFK inh, Pin1 inhibitor, PI5P4Ka inh)
c1ccc2nc(-c3nc4ccccc4[nH]3)ccc2c1	PI4K2A inh -66, PGK inhibitor inconclusive
Cn1nnnc1SCc1nc2scc(-c3ccccc3)c2c(=O)[nH]1	none
Cc1ccc(C2C(C(=O)c3cc4ccccc4o3)=C(O)C(=O)N2c2cc(C)on2)cc1 (stereo unspecified)	PI5P4Ka inh -52.1
C/C(N)=C(/C#N)C(=O)CSc1nc2ccccc2c(=O)n1Cc1ccc(F)cc1	PI5P4Ka inh -58
CC(C)(C)NC(=S)N/N=C/c1cc(Br)c(O)c(Br)c1	PI5P4Ka inh -91
O=C(O)/C=C/C(=O)Nc1ccc2c(c1)C(=O)c1ccccc1C2=O	Pin1 inhibitor inconclusive, PI5P4Ka inh -65
O=S(=O)(NCCSc1ccccc1)c1ccc2c(c1)OCCO2	none
Cc1ccc(Oc2ccc(Cl)cc2NC(=O)c2cnccn2)cc1	none
O=C1NC(=Nc2ccccc2Cl)S/C1=C\c1ccc(C(=O)O)cc1	PI5P4Ka inh -65 (no result: PGK inhibitor)
CCOC(=O)N1CCN(C(=O)CSc2nnc(-c3cc(OC)ccc3OC)o2)CC1	PI5P4Ka inh inconclusive
COc1cccc(C(=O)OCCCOC(=O)c2cccc(OC)c2OC)c1OC	none (no result: Tb PFK inh)
CC(CC1C(C#N)=C(N)SC(N)=C1C#N)c1ccccc1 (stereo unspecified)	Pin1 inhibitor inconclusive, PI5P4Ka inh -67
CC1CC(=O)c2c(cc3c(-c4c(O)cc(O)c5c(O)c6c(cc45)OC(C)CC6=O)c(O)cc(O)c3c2O)O1 (stereo unspecified)	Pin1 inhibitor inconclusive, PI5P4Ka inh -79.7
CC(=O)Oc1ccc(-c2cc3c(OC(C)=O)cc(OC(C)=O)cc3oc2=O)cc1	PI5P4Ka inh -56 (no result: Tb PFK inh)
Cc1ccc(-c2cn3cccnc3n2)cc1NC(=O)C(C)(C)Oc1ccc(Cl)cc1	none (no result: Tb PFK inh, PI5P4Ka inh)
Cc1ccc2nc(SCC(=O)NCc3ccccc3Cl)nc(=O)n2c1	none
Cc1ccsc1C=Nc1ccc(O)cc1	PI4K2A inh -59, PGK inhibitor inconclusive, Pin1 inhibitor inconclusive, PI5P4Ka inh -51
Cc1cccc(Nc2nnc(SC/C(O)=C(\C#N)c3nc4ccccc4[nH]3)s2)c1C	Pin1 inhibitor inconclusive, PI5P4Ka inh -59
Cc1ccc(C(c2ccc(C)o2)c2cccc([N+](=O)[O-])c2O)o1	PI5P4Ka inh -56
CC(=O)Oc1ccc(-c2cc3ccccc3oc2=O)cc1	none (no result: Tb PFK inh)
COc1cc2c(C#N)c(N3CCN(c4ccccc4OC)CC3)nc(N)c2c(N)n1	PI4K2A inh -54.7
Cc1ccc(SSc2cc(C)ccc2N)c(N)c1	Tb PFK inh 21.3µM, PI5P4Ka inh -81.2
O=C(C1=C(O)C(=O)N(c2nccs2)C1c1ccccc1)c1cc2ccccc2o1 (stereo unspecified)	Pin1 inhibitor inconclusive, PI5P4Ka inh -51.8
CC(C)Cn1c(N)c(C(=O)COC(=O)c2cc(-c3ccco3)nc3ccccc23)c(=O)n(C)c1=O	Tb PFK inh inconclusive, PI5P4Ka inh -97
COc1ccc(OC)c(C2CC(=O)N3CN(c4ccc(C)c(Cl)c4)CSC3=C2C#N)c1 (stereo unspecified)	PI5P4Ka inh -102
COc1ccc(-c2cc(C)no2)cc1S(=O)(=O)Nc1cccc(C(F)(F)F)c1	Pin1 inhibitor inconclusive (no result: Tb PFK inh, PI5P4Ka inh)
CCOC(=O)C1=C(C)OC(N)=C(C(=O)OCC)C1c1ccncc1 (stereo unspecified)	none
C#CCn1ccc(O)c(Cc2ccccc2)c1=O	none
CCc1ccc(CNc2ccc(O)cc2)cc1	PI4K2A inh inconclusive, PGK inhibitor inconclusive, PI5P4Ka inh -54.2
Cn1cnnc1SC/C(O)=C(\C#N)c1nc2ccccc2[nH]1	none
Cn1ncc([N+](=O)[O-])c1C(=O)Nc1ccccc1C(=O)O	PI5P4Ka inh -52
CCOC(=O)c1c(C)c(C(=O)NCc2ccc3c(c2)OCO3)c(C)n1CC	none
CCN1CC2([N+](=O)[O-])C=CC(=O)C([N+](=O)[O-])(C1)C2CC(=O)c1ccccc1 (stereo unspecified)	Pin1 inhibitor inconclusive, PI5P4Ka inh -53
CCOC(=O)/C(C#N)=C/C1=C(N2CCCC2)CC(C)(C)OC1	none
Cc1cc(N2C(=O)C(O)=C(C(=O)c3cc4ccccc4o3)C2c2ccc([N+](=O)[O-])cc2)no1 (stereo unspecified)	PI5P4Ka inh inconclusive
Cc1ccc2[nH]c3c(=O)n(CC(=O)N(C)Cc4ccccc4)ncc3c2c1	none (no result: Tb PFK inh, PI5P4Ka inh)
CSCCC1C(C#N)=C(N)Oc2n[nH]c(-c3cccs3)c21 (stereo unspecified)	PI5P4Ka inh -65
